Each compound was assayed on Plasmodium falciparum (assay: GSK_TCMDC: Inhibition of Plasmodium falciparum Dd2 in whole red blood cells, using parasite LDH activity as an index of growth. Test compounds present at 2uM).
Assay type: functional

Q: Which Inhibition does the source give for Fc1ccc2[nH]c(-c3cccc(-c4cccc(CNCc5cnn(-c6ccccc6)n5)c4)c3)nc2c1.O=C(O)C(F)(F)F here?
A: 57%

Q: Which Inhibition does the source give for NCc1cccc(-c2ccc3ccnc(N)c3c2)c1 here?
A: 96%

Q: For CS(=O)(=O)Nc1ccc2[nH]cc(C3CCN(CC(O)C4CCN(C(=O)/C=C/c5ccc(Cl)c(Cl)c5)CC4)CC3)c2c1.O=C(O)C(F)(F)F (centres undefined), which Inhibition is on record?
A: 0%

Q: With Cc1cc(-c2cccc3c(NC(=O)N4CCc5cc6nccc(N7CCN8CCC[C@H]8C7)c6cc54)cccc23)cc(C)n1.Cl as the compound, how does the Inhibition read?
A: 100%

Q: How did the Inhibition turn out when CC(C)CCN1CCC(Oc2ccc(NC(=O)c3ccc(F)cc3)cc2Cl)CC1.O=C(O)C(F)(F)F was run?
A: 88%

Q: Which Inhibition does the source give for CC(C)COc1ccc(Cl)cc1Cc1nc(-c2nc3ccc(CN4CCCC4)cc3[nH]2)co1.Cl here?
A: 66%

Q: For COc1ccc2nc(-c3ccccc3)cc(NCCN(C)C)c2c1, which Inhibition is on record?
A: 23%

Q: Which Inhibition does the source give for O=C(Nc1cccc(C(F)(F)F)c1)c1cccc(S(=O)(=O)NCC2CCN(CC3CCCCC3)CC2)c1.O=C(O)C(F)(F)F here?
A: 5%

Q: With O=C(/C=C/c1ccc(Cl)cc1)NCCCCCN1CCCC(C(=O)Nc2ccc(Cl)c(Cl)c2)C1 (centres undefined) as the compound, how does the Inhibition read?
A: 3%

From ChEMBL document CHEMBL1157539, “Thousands of chemical starting points for antimalarial lead identification” (Nature, 2010)
